# Test results as given in the supplement of paper PMC3334620.
# Over roughly 33,000 sequences, “E-score (-0.5 to 0.5)” has its median near -0.016; the highest 2% begin near 0.31. Only a selection was taken, and the highest values are over-represented in it overall.
# Target: Cst6 (UniProt P40535)
# Assay: PBM E-score (8-mer binding enrichment) (E-score (-0.5 to 0.5)); higher = stronger / more preferred TF binding
# Settings: protein concentration: 200 nM; construct: GST-DNA-binding domain
# Method in brief: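 Each ungapped eight-base word and its reverse complement, pooled, received an E-score from the Universal PBM Analysis Suite. Underlying scans, normalised with masliner, recorded fluorescent anti-GST bound to GST-tagged yeast transcription factors. These were applied at about 100-200 nM to universal all-10-mer Agilent arrays double-stranded by primer extension.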
# Sequence of UniProt P40535 (P40535 whole entry): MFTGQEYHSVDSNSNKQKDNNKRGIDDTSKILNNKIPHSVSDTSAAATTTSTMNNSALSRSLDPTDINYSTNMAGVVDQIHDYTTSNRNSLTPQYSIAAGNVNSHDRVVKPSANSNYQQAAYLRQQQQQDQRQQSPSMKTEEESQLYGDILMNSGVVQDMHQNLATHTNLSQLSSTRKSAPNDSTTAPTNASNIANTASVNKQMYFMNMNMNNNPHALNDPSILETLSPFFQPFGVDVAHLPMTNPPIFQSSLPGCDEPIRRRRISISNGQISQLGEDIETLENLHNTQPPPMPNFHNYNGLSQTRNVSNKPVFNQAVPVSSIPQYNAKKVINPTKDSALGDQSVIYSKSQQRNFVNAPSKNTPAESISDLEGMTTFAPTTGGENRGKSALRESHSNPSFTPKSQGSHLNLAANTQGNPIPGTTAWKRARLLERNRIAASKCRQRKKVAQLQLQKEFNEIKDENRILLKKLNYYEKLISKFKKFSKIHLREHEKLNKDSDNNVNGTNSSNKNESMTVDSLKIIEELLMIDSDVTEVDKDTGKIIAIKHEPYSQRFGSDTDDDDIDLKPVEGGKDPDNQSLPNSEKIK
row,Sequence,PBM E-score
1,ATGTTCGA,0.0764
2,ATGCCGCG,0.233
3,ACGGATTC,0.0332
4,TCATTGCA,0.321
5,GCGTAAAC,0.168
6,AATCATGA,0.338
7,AAAATAAT,0.302
8,ACCTTTTC,-0.133
9,ATGGGTCC,-0.242
10,ATATGTCG,0.185
11,AGCCGACC,-0.292
12,AATGAAAA,0.236
13,ACCAACTC,-0.0108
14,AGAAGTCA,0.0402
15,ATTTTTAA,0.293
16,ACTATGTC,0.0789
17,AATTGTTG,0.0795
18,ATAGTGAA,-0.00864
19,ATTACGTG,0.46
20,CTGCCGTC,0.0959
21,AGTAATAG,0.211
22,GTTTTAAA,0.196
23,AAGCTTTG,-0.087
24,AGCGTCAG,0.177
25,CTCGTCAG,0.127

row,Sequence,PBM E-score
1,TAGTCACA,0.0725
2,ACGGGACG,-0.0627
3,CCATTGCA,0.024
4,GCCCACGC,-0.238
5,GCGTATTA,0.0768
6,ATCGGCTA,-0.138
7,CACCTGGA,-0.135
8,ATCCTATC,-0.0914
9,AGGTCACT,-0.0496
10,ATAGCTGA,-0.204
11,AAGCGTCG,-0.151
12,AAGATTAC,0.127
13,CCATCAAG,-0.165
14,ATCAGTTC,-0.0191
15,ATGGATAC,-0.0649
16,GCTCGGCA,-0.0691
17,ATGACGGG,0.258
18,CAACAGCA,0.00053
19,CTGCGTCA,0.428
20,CAAAGGTG,-0.0715
21,CCGAGTTC,-0.063
22,ACCCACGT,0.0287
23,AATAATAG,0.209
24,CCATCATA,0.122
25,AGGGTGAG,-0.176

row,Sequence,PBM E-score
1,AATGACGT,0.495
2,AGACATGG,-0.0372
3,CACCAAAC,0.17
4,CGTGTGGA,-0.153
5,CAAACTTC,0.177
6,AAAATCGG,-0.00802
7,GATATTAA,0.201
8,ACTGGTGA,-0.0583
9,CCGGCTCG,-0.128
10,CTTTAGAA,0.0739
11,CTTATAAA,0.138
12,CCACGGCG,0.309
13,TGAGGTAA,0.414
14,TGCGTCCA,-0.0683
15,CATCGTCG,-0.112
16,AATGTAAG,0.192
17,AGACAAGG,-0.181
18,CGCGGCAA,0.134
19,AAATGATT,0.294
20,GCGTCAAA,0.151
21,ACTAAGAG,-0.0881
22,TCGCGTCA,0.369
23,GACATCCC,-0.0212
24,CATGCGGA,-0.0527
25,GTGTAAGA,0.0158

row,Sequence,PBM E-score
1,CGATGACC,0.0541
2,ATTACGCA,0.398
3,ATTTTATA,0.321
4,GGATGTCA,0.277
5,ATATAAAC,0.295
6,GCACGTAC,-0.00487
7,ATTAAATA,0.267
8,AAGTGAAA,0.193
9,CACCTCGA,0.119
10,CCGGCGCG,-0.0219
11,ATTGAAAC,0.194
12,GTTACATA,0.228
13,TGCTGACA,0.0293
14,ACGAGTTA,0.0712
15,ATCCCGGA,-0.249
16,AGCTGAGA,-0.101
17,GTCTCCCA,-0.244
18,ACATCAAG,0.207
19,CATTTAGA,0.136
20,GCACCTGC,-0.114
21,TCTACAGA,-0.0513
22,CGTTTAAG,0.0111
23,GGGATTTA,0.00892
24,ATGACGAC,0.431
25,GTCCGAGA,0.0681

row,Sequence,PBM E-score
1,ACGGGTCA,-0.0243
2,AAACGTCT,0.14
3,CCTGACGA,0.182
4,CGGATGTA,-0.0158
5,GGGTACCC,-0.239
6,GTAATGAC,0.377
7,GTCGTCGA,-0.00727
8,AGCCGCGC,0.18
9,ATTATGTA,0.355
10,TGATATCA,0.426
11,GAACGGCA,0.352
12,ACGCCGCC,0.124
13,ATATGACG,0.472
14,GATACGTA,0.332
15,GAAACGCA,0.172
16,GGACGGGA,-0.285
17,GTGTCATA,0.249
18,ACGTATAC,0.307
19,AATCCATA,0.0862
20,CAGATGAG,0.0374
21,ACGCCGTC,0.389
22,CAGACCCC,-0.316
23,ACAAAAAT,0.279
24,AATGTCAC,0.308
25,CAAAAGCA,-0.0642

row,Sequence,PBM E-score
1,CGCCGCGC,0.357
2,ATTAAAAC,0.213
3,GGCGTACC,-0.19
4,TGATGCAA,0.418
5,CCAAGATC,-0.12
6,ATCAAACA,0.107
7,ATTATATG,0.306
8,GATGTAAC,0.341
9,ATCATCTA,0.151
10,AAGACGCC,-0.00396
11,AAGGACGT,0.0462
12,CTATATAA,0.147
13,CGCGTCAC,0.418
14,ATACGTAC,0.198
15,CTGACGTA,0.489
16,GTACATAA,0.085
17,CATCATCG,0.333
18,CCCATAAA,-0.0662
19,TCCCGTCA,0.0641
20,AGGTCTAC,-0.216
21,ACGTCATC,0.497
22,ATTACGTA,0.49
23,ATTGCGTG,0.154
24,ATAATTAC,0.349
25,ACCTTCAA,-0.00754

row,Sequence,PBM E-score
1,CTCCTTTA,-0.251
2,AAAACATG,0.114
3,TTCATAAA,0.212
4,CACCGTCG,-0.174
5,CGTGACGC,0.436
6,TGGATCAA,0.125
7,AATGCCGG,-0.0561
8,CGCTGGAC,-0.297
9,GCACTAAC,-0.119
10,GCCAACGC,-0.0319
11,GGTTGCAC,-0.136
12,ATAGCTAT,-0.0877
13,CAATGAAG,0.0658
14,ATGATGCA,0.362
15,AGCTCCGA,-0.145
16,GTACGTGA,0.108
17,ATCATTAG,0.19
18,ACTATTGA,0.202
19,CGGCCTCA,-0.0129
20,ATGCGTCG,0.0508
21,AAGTCACC,0.188
22,TAGTACAA,-0.00017
23,AACGTCGT,0.0196
24,AATGTCAT,0.356
25,ATAATTAG,0.223

row,Sequence,PBM E-score
1,TATGACAA,0.25
2,CTACTTAC,0.127
3,AAGCTCAC,-0.167
4,CTGATGTA,0.326
5,ACACGGCT,0.266
6,AATGAGCG,0.139
7,CACGTTAA,0.0603
8,AGCTAAGC,-0.156
9,TGATGTAA,0.488
10,ACCCCCGC,-0.33
11,TCCTTGAA,-0.0366
12,CGTATGAG,0.133
13,CAATGACG,0.469
14,CCGATCTC,-0.145
15,CAATGCCA,-0.0721
16,ATCATCAT,0.355
17,AGTCATCC,-0.0119
18,ACGTAAGA,0.448
19,GATGATCC,0.00428
20,GGTACGTA,0.136
21,ACTGGTTA,0.0197
22,AGTAGGTA,-0.0379
23,AAGCCCGG,-0.209
24,CGCAATTA,0.18
25,AGTCACCC,0.117

row,Sequence,PBM E-score
1,ACGTAATA,0.482
2,AATTATGA,0.359
3,AGTATGAG,0.0817
4,AATACGGG,-0.0401
5,ACCGCCGT,0.209
6,ACGGGACA,-0.177
7,CGCGCGAG,0.0316
8,GATGATAC,0.127
9,ATATTACC,0.248
10,AACATCCT,-0.0218
11,AATGATTA,0.344
12,CATGCGGC,0.33
13,TGCTAGCA,0.0927
14,CTTCGTCA,0.336
15,CTTGCGGC,-0.0317
16,GCAATTTA,0.151
17,ACGGTCTG,-0.189
18,GGACGTCC,-0.128
19,AGCTGACT,-0.0426
